Measurements as given in paper PMC4336329 (PLoS ONE, 2015).
The whole screen tested about 310,000 compounds, of which about 14,000 (4.5%) showed an effect of 50% or more. Effects have a minus sign here. This is one part of a sample in which strong results are shown more often than they occur.

biological target: human ether-à-go-go-related gene (hERG) potassium channel (human, UniProt Q12809); experiment: primary screen, population patch clamp on CHO cells stably expressing hERG; higher = less effect of the substance
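Note: peak tail current of the secondary pulse compared with the same well before compound.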

human ether-à-go-go-related gene (hERG) potassium channel, sequence (Q12809 whole entry, looked up): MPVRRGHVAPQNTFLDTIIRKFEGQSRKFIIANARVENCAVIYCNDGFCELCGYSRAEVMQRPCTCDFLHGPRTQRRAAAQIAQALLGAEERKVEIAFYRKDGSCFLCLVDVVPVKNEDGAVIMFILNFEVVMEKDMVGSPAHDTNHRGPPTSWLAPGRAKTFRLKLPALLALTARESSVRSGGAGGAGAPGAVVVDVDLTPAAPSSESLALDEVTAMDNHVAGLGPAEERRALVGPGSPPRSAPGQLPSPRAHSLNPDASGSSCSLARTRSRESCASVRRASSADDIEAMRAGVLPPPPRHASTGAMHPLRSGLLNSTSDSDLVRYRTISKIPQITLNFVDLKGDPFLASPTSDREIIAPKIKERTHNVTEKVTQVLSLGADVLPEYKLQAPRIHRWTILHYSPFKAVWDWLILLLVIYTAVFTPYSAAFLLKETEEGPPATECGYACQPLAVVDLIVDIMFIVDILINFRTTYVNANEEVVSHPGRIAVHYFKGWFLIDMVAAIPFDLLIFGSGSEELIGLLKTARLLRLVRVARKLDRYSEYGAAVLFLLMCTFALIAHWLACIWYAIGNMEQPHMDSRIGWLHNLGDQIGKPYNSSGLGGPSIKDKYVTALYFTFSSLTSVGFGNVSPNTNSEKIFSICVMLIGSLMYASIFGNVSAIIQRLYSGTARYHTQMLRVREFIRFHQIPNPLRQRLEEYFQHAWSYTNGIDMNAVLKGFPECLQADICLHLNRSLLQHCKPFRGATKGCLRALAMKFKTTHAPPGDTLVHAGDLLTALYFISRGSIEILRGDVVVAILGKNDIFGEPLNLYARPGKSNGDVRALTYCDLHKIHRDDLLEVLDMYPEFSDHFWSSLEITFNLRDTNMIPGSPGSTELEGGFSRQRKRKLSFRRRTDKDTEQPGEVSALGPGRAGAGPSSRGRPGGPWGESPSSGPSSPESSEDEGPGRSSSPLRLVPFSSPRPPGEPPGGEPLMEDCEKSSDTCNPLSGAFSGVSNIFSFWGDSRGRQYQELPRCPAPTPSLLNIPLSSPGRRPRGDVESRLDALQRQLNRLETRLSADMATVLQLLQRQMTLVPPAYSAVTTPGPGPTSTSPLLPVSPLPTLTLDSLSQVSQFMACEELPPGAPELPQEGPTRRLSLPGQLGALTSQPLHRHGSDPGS

Point of comparison: `CCCCOC(=O)CN1C(=O)c2ccc(C(=O)OCCCC)cc2C1=O`, “hERG current change (%, negative = inhibition) at 10uM” value 4.54%. Against it:
- COC(=O)C1=C(C)Nc2nnnn2C1c1ccccc1Cl (centres unmarked) — lower, -2.51%
- CCOC(=O)Cc1cc(OC)c(OC)cc1Cc1cc(OC)c(OC)cc1CC(=O)OCC — higher, 9.74%
- C/C(=N\NC(=O)C1(C)CC1(Br)Br)c1ccc(NC(=O)C2CCC2)cc1 (centres unmarked) — higher, 7.51%
- COc1ccc(CCNc2cc(C)[nH]c(=O)c2)cc1OC — higher, 29.6%
- CCOC(=O)c1c(N)c2cc([N+](=O)[O-])ccc2n1C — higher, 18.1%
- CCOCCCNC(=S)N1C2CCC1CC(NC(=O)NC13CC4CC(CC(C4)C1)C3)C2 (centres unmarked) — lower, -8.16%
- O=C(NCc1ccc(F)cc1)C1CCCN(c2cnccn2)C1 (centres unmarked) — lower, -65%
- O=C(NCc1ccccc1F)C1CCCN(c2cnccn2)C1 (centres unmarked) — higher, 13.4%
- O=C(Nc1ccc(F)cc1)C1CCCN(c2cnccn2)C1 (centres unmarked) — lower, -11.9%
- Cc1c(CCC(=O)NCC(=O)NCC(=O)O)c(=O)oc2cc3oc4c(c3cc12)CCCC4 — higher, 4.87%
- COc1ccc2cc3cc(C(=O)NCCN4CCc5ccccc5C4)oc3nc2c1 — lower, -63.3%
- COc1ccc2cc3cc(C(=O)NCCCN4CCOCC4)oc3nc2c1 — lower, -5.55%
- CCOC(=O)N1CCC(NC(=O)c2cc3cc4cc(OC)ccc4nc3o2)CC1 — lower, -16.2%
- COc1ccc2cc3cc(C(=O)NCCCN4CCC(C)CC4)oc3nc2c1 — lower, -58.5%
- COc1ccc2cc3cc(C(=O)NCCCN4CCc5ccccc5C4)sc3nc2c1 — lower, -32.7%
- COCCCNC(=O)c1cc2cc3cc(OC)ccc3nc2o1 — lower, -12.9%
- COc1ccc2nc3oc(C(=O)NC4CCN(Cc5ccccc5)CC4)cc3cc2c1 — lower, -67.1%
- COc1ccc2cc3cc(C(=O)NCCN4CCc5ccccc5C4)sc3nc2c1 — lower, -32.9%
- COc1ccc2cc3cc(C(=O)NCCN4CCN(Cc5ccccc5)CC4)oc3nc2c1 — lower, -71.8%
- COc1ccc2cc3cc(C(=O)NCc4ccccn4)oc3nc2c1 — higher, 12.1%
- CCN1CCN(CCCNC(=O)c2cc3cc4ccc(OC)cc4nc3o2)CC1 — lower, -17.1%
- COc1ccc2cc3cc(C(=O)NCCN4CCN(c5ccccc5F)CC4)oc3nc2c1 — lower, -15.8%
- O.O=C([O-])c1ccn2c(C(=O)c3ccccc3)c(-c3ccccc3)cc2c1 — higher, 12.8%
- C/C(=C\C(=O)OCC(=O)NCc1ccccc1)C(=O)OCC(=O)NCc1ccccc1 — higher, 18.8%
- CCN1C(=O)CSc2ccc(C(=O)NC3CCCCC3)cc21 — lower, -5.4%
- Cc1cn2c(=O)c(C(=O)N3CCN(c4ccccc4Cl)CC3)cnc2s1 — lower, -62.8%
- Cc1cn2c(=O)c(C(=O)N3CCN(c4ccccc4F)CC3)cnc2s1 — lower, -6.27%
- O=C(c1cnc2sccn2c1=O)N1CCN(c2ccccc2Cl)CC1 — lower, -2.33%
- CCCCCCCC1c2c(c(C)c(C)oc2=O)Oc2c(C)c(C)oc(=O)c21 — higher, 11.9%
- CCN1C(=O)[C@H]2[C@@H](c3ccc(-c4ccc(OC)cc4)cc3)N[C@@](Cc3ccccc3)(C(=O)OC)[C@H]2C1=O.O=C(O)C(F)(F)F — lower, 3.09%
- CCc1ccc(CN(C)C(=O)CCc2nnc(-c3ccc(-c4ccccc4)cc3)o2)nc1 — lower, -65.1%
- CCc1ccc(CN(C)C(=O)CCc2nnc(CCc3ccccc3OC)o2)nc1 — lower, -1.47%
- CN(Cc1ccon1)C(=O)CCc1nnc(Cc2ccc(-c3ccccc3)cc2)o1 — lower, -20%
- CCOc1ccc(CCNC(=O)COC(=O)/C=C/c2ccc(OC(F)F)c(OC)c2)cc1OCC — lower, -15.2%
- Cc1cccc(C)c1NC(=O)C(=O)NCCOc1ccc(Cl)cc1 — lower, -26%
- CCN(C(=S)Nc1cccc(C)c1)c1ccccc1 — higher, 13.2%
- O=C(NCc1ccccc1)/C(=C\c1ccc(O)cc1)NC(=O)c1ccco1 — lower, -20.7%
- O=C(NCc1ccco1)/C(=C/c1ccc(Br)cc1)NC(=O)c1ccco1 — lower, 0.657%
- CC(=O)Oc1ccc(/C=C(\NC(=O)c2ccco2)C(=O)NCc2ccco2)cc1 — lower, -52%
- CC(=O)Oc1ccc(/C=C(\NC(=O)c2ccco2)C(=O)Nc2ccc(C(C)=O)cc2)cc1 — lower, -26.2%
